Experimental data reported in PubChem BioAssay AID1347416 (National Center for Advancing Translational Sciences (NCATS), 2020).
The whole screen tested about 4,100 compounds, of which about 1,600 (39%) were called active. Another 25% or so got no clear call; they are omitted. Calls follow the shape of the dose curve; as a rule, active = well fitted inhibition curve with a large enough effect; inconclusive = small, poorly fitted or top-dose-only effect; inactive = no such curve, though single readings can be large or run the other way. The list shows a part of the results.

Test: qHTS Validation assay for Inhibitors of Plasmodium falciparum Dd2 growth in vitro; also: nearly all actives have a fitted effect of over 70% in size
Settings: P. falciparum Dd2 in RBCs, SYBR Green growth, 72 h; series mostly up to 28.7 µM; activity change, negative = inhibition: at the top concentration
How it was run: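 P. falciparum Dd2-infected red blood cells (2.5% hematocrit, 0.3% parasitemia) grown 72 h at 37 °C under 5% O2 with compounds in a titration, 29 uM to 0.5 nM final. Growth read as SYBR Green-1 fluorescence after ~16 h lysis; artesunate 300 nM as positive control.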
% is scaled to controls: 0 for no effect and ±100 for the full control effect; potency is read from the fitted curve at half-maximal effect.

| SMILES | Potency | activity change, negative = inhibition |
| --- | --- | --- |
| CCOc1ccc(-c2cc3c(=O)n(CCNC(=O)c4ccc(OC)c(F)c4)ccn3n2)cc1 | – | -12.6% (inactive) |
| COc1ccc(/C=C/C(=O)Nc2ccc3nc4c(c(Nc5ccccc5OC)c3c2)CCCC4)cc1 | 3.35 µM (active) | – |
| Cc1ccccc1C(=O)N1CCC(c2nc3ccccc3s2)CC1 | – | 1.54% (inactive) |
| CCCOc1ccc(Oc2nc(-c3ccncc3)nc3ccccc23)cc1 | 4.22 µM (active) | – |
| CCOC(=O)C1CCN(C(=O)Cn2cnc3sc(C)c(S(=O)(=O)N4CCOCC4)c3c2=O)CC1 | – | 54.6% (inactive) |
| Cc1ccc(NC(=O)CCSc2nc(-c3ccco3)cc(C(F)(F)F)n2)cc1F | – | -6.22% (inactive) |
| CC(=O)c1sc2c(c1C)c(=O)n(-c1ccc(Cl)cc1)c(=O)n2Cc1cc(=O)n2cc(Cl)ccc2n1 | 7.5 µM (active) | – |
| CC(C)c1noc(-c2cccn3c(CNC(=O)c4cc(F)ccc4Cl)nnc23)n1 | – | 5.47% (inactive) |
| CC(C)c1cc(C(=O)Nc2cc(Cl)ccc2O)no1 | 6.68 µM (active) | – |
| Cc1cccc(NC2=C/C(=N/S(=O)(=O)c3cccs3)c3ccccc3C2=O)c1 | 0.168 µM (active) | – |
| COc1ccc(CNC(=O)N[C@@H]2CN(c3ccncn3)C[C@H]2CN(C)C)cc1 | – | 20.7% (inactive) |
| COC(=O)C1=C(C)N(c2ccc(OC)cc2)C(C)=C(C(=O)OC)C1c1ccccc1 | 9.44 µM (active) | – |
| O=C(NCc1nnc2ccc(-c3ccccc3)nn12)c1cc(Cl)ccc1F | – | -3.02% (inactive) |
| CC(C)CCN(CCC(C)C)CC(O)Cn1c2ccccc2c(=O)c2ccccc21 (configuration not stated) | 1.88 µM (active) | – |
| COc1ccc(Cn2c(=O)c3cccnc3n(CC(=O)Nc3ccc(C)c(F)c3)c2=O)cc1 | – | 17.6% (inactive) |
| COc1ccc(C(=O)Nc2ccc(-c3nc4ncccc4o3)cc2)cc1 | – | -23.5% (inactive) |
| O=C(C1CCC1)N1CCCCCC1c1nnc(-c2ccccc2)o1 (configuration not stated) | – | -20.8% (inactive) |
| CCc1cc(=O)oc2cc(C)cc(OCC(=O)C(C)(C)C)c12 | 11.9 µM (active) | – |
| CCCC(=O)NC(c1ccccc1)c1ccc2cccnc2c1O (configuration not stated) | 6.68 µM (active) | – |
| O=C1c2c(nc(CNCc3cccc(F)c3)n2Cc2ccccc2)NCCN1Cc1cccc(Cl)c1 | – | -13.6% (inactive) |
| COC(=O)C1=C(C)NC(C)=C(C(=O)OCCCN2CCC(c3ccccc3)(c3ccccc3)CC2)C1c1cccc([N+](=O)[O-])c1 (configuration not stated) | 2.99 µM (active) | – |
| CNC(=O)N1CCC(C2CCN(S(=O)(=O)c3cccc(C#N)c3)C2)CC1 (configuration not stated) | – | 3.64% (inactive) |
| Cc1ccccc1NC(=O)c1cc(C(=O)c2cc(Cl)ccc2O)cn(-c2ccccc2C)c1=O | 0.376 µM (active) | – |

| SMILES | Potency | activity change, negative = inhibition |
| --- | --- | --- |
| CCCCCC(O)(c1ccc(OC)cc1)C(CN1CCOCC1)c1ccccc1 (configuration not stated) | 2.11 µM (active) | – |
| CC(=O)Nc1cccc(C(=O)NC2CCCN(c3cc(-c4ccc(Cl)cc4)[nH]n3)C2)c1 (configuration not stated) | – | -18.7% (inactive) |
| Cc1cccc(C(=O)NC2CCN(c3cnn(C)c(=O)c3)CC2)c1 | – | 35.1% (inactive) |
| CCOCCOC1CCN(S(=O)(=O)c2c(C)noc2C)CC1 | – | 11.4% (inactive) |
| CN(C)c1ccc(CN2CCC3(C2)C(=NC2CCCCC2)NC(=O)N3c2cccnc2)cc1 (configuration not stated) | – | -28.4% (inactive) |
| O=C(CCc1nc2ccccc2[nH]1)N1C[C@@H](CO)[C@H](c2ccccn2)C1 | – | 41.4% (inactive) |
| O=C1CC2(CCN([S+](=O)([O-])c3cccc(C(F)(F)F)c3)CC2)Oc2ccccc2N1c1ccccc1 | 6.68 µM (active) | – |
| CC(C)(C)OC(=O)N1CCC(CC2CC(c3ccccc3)=NO2)(C(=O)NCc2ccccc2)CC1 (configuration not stated) | 2.66 µM (active) | – |
| COc1cnc(-c2ccccn2)nc1NC(C)C | 5.31 µM (active) | – |
| CCOc1cc(CNCC(O)c2ccccc2)cc(Cl)c1OC (configuration not stated) | 3.35 µM (active) | – |
| COc1ccc(C(=O)Nc2cc(-c3nc4ccccc4s3)ccc2OC)cc1 | – | 21.4% (inactive) |
| CCOc1ccc(NC(=O)c2ccc(-c3nnc4ccc(NC(=O)C5CC5)cn34)cc2)cc1 | 2.99 µM (active) | – |
| Cc1nn(-c2ccccc2)c2c1C(O)n1c(nc3ccccc31)S2 (configuration not stated) | 5.31 µM (active) | – |
| Cc1cc(=O)n(CC(=O)Nc2ccc(C)c(F)c2)c(N2CCc3ccccc3C2)n1 | – | -8.95% (inactive) |
| O=C(CCC1CCCN(C(CO)CO)C1)N1CCN(Cc2ccccc2)CC1 (configuration not stated) | – | 32% (inactive) |
| Cc1ncc(CO)c(/C=N/NC(=O)c2ccc(O)cc2)c1O | – | 39.7% (inactive) |
| O=C(NCc1cc(F)ccc1F)C1CCN(c2cn[nH]c(=O)c2)C1 (configuration not stated) | – | 14% (inactive) |
| CCCc1noc(-c2ccn3c(CNC(=O)c4cccc(Cl)c4)nnc3c2)n1 | – | -6.54% (inactive) |
| COc1ccc(C2c3ccc(O)cc3Oc3ncn4nc(-c5ccncc5)nc4c32)cc1OC (configuration not stated) | 15 µM (active) | – |
| CCn1cc(C(=O)N2CCN(c3cccc(C)c3)C(C)C2)c(=O)c2cc(S(=O)(=O)N3CCOCC3)ccc21 (configuration not stated) | – | 7.89% (inactive) |
| COc1ccc(C(=O)N2CCN3C(=O)N(C4CCOCC4)C[C@H]3C2)cc1 | – | 0% [at 43.1 µM] (inactive) |
| O=c1cc(Nc2ccc3c(c2)OCCO3)[nH]c(=O)n1C1CCCCC1 | – | -0.988% (inactive) |
| CCCS(=O)(=O)N1CC(=O)N(c2cccc(F)c2)C(C)(C(=O)NC2CCCCCC2)C1 (configuration not stated) | – | 23.3% (inactive) |

| SMILES | Potency | activity change, negative = inhibition |
| --- | --- | --- |
| Cc1nc(-c2ccccn2)nc(N(C)c2ccccc2)c1Cl | 5.31 µM (active) | – |
| CCOC(=O)N1CCc2c(sc3c2c(=O)n(Cc2ccccc2)c(=O)n3Cc2ccccc2Cl)C1 | 4.73 µM (active) | – |
| CN(C)c1ncnc2sc3c(c12)CCN(Cc1ccc2cc[nH]c2c1)C3 | – | -7.09% (inactive) |
| COc1ccc(-c2ccc3ncc(Nc4ccncc4)n3n2)cc1OC | 4.85 µM (active) | – |
| CCc1noc(-c2cccn3c(CNC(=O)c4ccccc4F)nnc23)n1 | – | 0% (inactive) |
| COc1ccc(CCNC(=O)c2cc3c(=O)n4cccc(C)c4nc3n(CC3CCCO3)c2=N)cc1 (configuration not stated) | – | 12.4% (inactive) |
| O=C(NC1CCCc2c1[nH]c1ccccc21)c1ccccc1 (configuration not stated) | – | 6.14% (inactive) |
| Cc1ccc2sc(N3CCN(C(=O)c4ccc([N+](=O)[O-])o4)CC3)nc2c1C | 5.31 µM (active) | – |
| COc1ccc(N2CCN(Cc3cc4c(cc3O)CCC4)CC2)cc1 | 16.8 µM (active) | – |
| Cc1ccc(C)c(OC(=O)CSc2nnc(-c3cccs3)o2)c1 | – | 13% (inactive) |
| COc1ccccc1C(=O)NCc1nnc2c(-c3nc(C4CC4)no3)cccn12 | – | -6.9% (inactive) |
| CN(Cc1ccc(-n2cccn2)cc1)CC1CCN(CCc2ccc(F)cc2)CC1 | 10.6 µM (active) | – |
| CCCN1C(CC(C)C)=NS(=O)(=O)c2cc(NC(=O)c3ccco3)ccc21 | 7.5 µM (active) | – |
| O=C(CCn1c(=O)c2cccn2c2cccnc21)NCc1cccc(Br)c1 | – | -0.311% (inactive) |
| CCc1ccc(C2=CC(c3cccc(C)c3)n3c(nc4ccccc43)N2)cc1 (configuration not stated) | 15 µM (active) | – |
| COC(=O)c1cc(O)cc(OC)c1Oc1cc(C)cc(O)c1C(=O)O | 4.22 µM (active) | – |
| O=C(Nc1ccc(S(=O)(=O)N2CCOCC2)cc1)c1cc(-c2cc(Cl)ccc2O)n[nH]1 | 2.66 µM (active) | – |
| COc1ccc(CC(=O)N2CCC(Oc3ncccc3C(=O)N3CCCCC3)C2)cc1 (configuration not stated) | 9.44 µM (active) | – |
| COc1ccccc1C1c2[nH]c3ccccc3c2C[C@H]2C(=O)N(C3CCN(Cc4ccccc4)CC3)CC(=O)N12 (some centres not stated) | 2.11 µM (active) | – |
| COc1ccc(NC(=O)CSc2nc(-c3ccc(OC)cc3)[nH]c2-c2ccc(F)cc2)cc1 | – | 41.4% (inactive) |
| CCOc1ccc(C2C(C(=O)Nc3ccccc3)=C(C)N=c3s/c(=C/c4cccc(OCC(=O)O)c4)c(=O)n32)cc1 (configuration not stated) | 5.31 µM (active) | – |
| Cc1c(C(=O)N2CCN(c3ccccn3)CC2)oc2ccccc12 | – | 24.9% (inactive) |
| CCC(=O)N1c2ccccc2CC1C(=O)NCc1ccccc1C (configuration not stated) | – | -8.52% (inactive) |

| SMILES | Potency | activity change, negative = inhibition |
| --- | --- | --- |
| CCCn1ccc2sc(C)c(C(=O)O)c2c1=O | – | 8.71% (inactive) |
| CCOC(=O)N1CCc2c(sc3c2c(=O)n(-c2ccccc2C(F)(F)F)c(=O)n3Cc2ccccc2C)C1 | 13.3 µM (active) | – |
| N#Cc1cc(C#N)c(N2CCN(c3cccc(Cl)n3)CC2)nc1N | 3.35 µM (active) | – |
| CN(CC1CCOC1)C(=O)Nc1ccc(Br)cc1 (configuration not stated) | – | -2.76% (inactive) |
| c1csc(-c2nc3nccc(-c4cc5ccccc5o4)n3n2)c1 | – | 16.8% (inactive) |
| COc1ccc(-c2c(C#Cc3ccsc3)c3cc(-c4cccc5[nH]ccc45)ccc3n2C)cc1 | 6.68 µM (active) | – |
| COc1ccc(-n2nc(C)c([C@@H]3C=C[C@@H](NCc4ccc(F)cc4)C3)c2C)cc1 | 1.37 µM (active) | – |
| CCn1cnnc1CC1CCN(C(=O)C2CC2)CC1 | – | 15.8% (inactive) |
| CCOc1ccc(-c2cc3nc(C4CCN(C(=O)OC(C)(C)C)CC4)c(C(=O)Nc4ccc(C(=O)OC)cc4)cn3n2)cc1 | 4.73 µM (active) | – |
| CCOc1ccc(-n2nc3cc(C)c(NC(=O)c4cc(OCC)c(OCC)c(OCC)c4)cc3n2)cc1 | – | 57.9% (inactive) |
| CCOC(=O)C1CCN(Cc2cc(Cl)c3ccccc3c2O)CC1 | 1.88 µM (active) | – |
| CN(CCc1ccccn1)c1ccc(-c2nc(COc3ccccc3)no2)cn1 | – | -8.59% (inactive) |
| CC1Cc2nc(SCC(=O)Nc3ccc4c(c3)OCO4)n(-c3ccc(F)cc3)c(=O)c2S1 (configuration not stated) | 2.99 µM (active) | – |
| CC(C)(C)c1ccc(-c2cc(C[C@H]3CNCC[C@H]3CC(=O)N3CCN(c4ccccn4)CC3)no2)cc1 | 15 µM (active) | – |
| CC(C)CCN1CCC2(CC1)CC(=O)N(c1ccccc1)c1ccccc1O2 | – | -9.65% (inactive) |
| CCN(CC)CC(O)COc1ccccc1C(=O)CCc1ccccc1 (configuration not stated) | 1.5 µM (active) | – |
| CCCS(=O)(=O)c1nc(S(=O)(=O)c2ccc(C)cc2)c(NCCCOC(C)C)s1 | 2.11 µM (active) | – |
| Cn1c(=S)c2[nH]c(SCCN3CCCC3)nc2n(C)c1=O | – | -13.5% (inactive) |
| CCCCCCc1cc2cc(-c3nnc(-c4ccc(C)cc4)o3)c(=O)oc2cc1O | – | 75.9% (inactive) |
| CCOC(=O)Cn1c2c(c(=N)c3c1CCC3)CCCC2 | – | -23.5% (inactive) |
| CCS(=O)(=O)N1CC(F)(F)C[C@H]1c1nc(CCOC)no1 | – | 13.7% (inactive) |
| COc1ccc(NC(C)C(=O)Nc2cc(C(F)(F)F)ccc2N2CCOCC2)c(OC)c1 (configuration not stated) | 0.842 µM (active) | – |
| Cc1nc(N2CCC(C)CC2)c2c(C)c(C(=O)Nc3ccc(C(F)(F)F)cc3)sc2n1 | 7.5 µM (active) | – |
